The results in this text go back to PubChem BioAssay AID434973 (Sanford-Burnham Center for Chemical Genomics, 2010).

The structures appear in SMILES notation. The campaign covered roughly 330,000 compounds. About 4,900 (1.5%) were called active. What follows is part of a selection rich in actives, with near analogues and random picks from the rest. Unmarked numbers belong to inactive results.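 How the source made its calls: active means inhibition above about 50% at the single test dose (limit read from the data); inactive means the rest.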

The target in the assay is Sentrin-specific protease 7 (Homo sapiens) (UniProt Q9BQF6). Briefly: SENP7 protease inhibitors, primary screen, biochemical, luminescence, uHTS (AID 434973).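 Further: plate controls were DMSO with enzyme for no effect and no enzyme buffer wells for full effect.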 Conditions: recombinant SENP7, Z-RLRGG-aminoluciferin luminescence, 40 min; at 5 µM; active compounds read high.
In the case of `COc1ccc(OCC(=O)NCCc2ccc(S(N)(=O)=O)cc2)cc1`, the inhibition – broadly, the drop in the measured response relative to a control, in per cent – is 7.31%.

In the case of `CCOC(=O)CSc1nnc(-c2cccc(Br)c2)o1`, the inhibition was -6.07%.

For `C/C(CC(=O)N1CCN(C=O)CC1)=N\NC(=O)c1ccc(Br)cc1`, the inhibition is 4.47%. Consider `CCOc1ccc(NC(=O)CN(C)C(=O)c2cccc(S(=O)(=O)N3CCCC3)c2)cc1OCC`, for which the inhibition is -6.73%. Regarding `Cn1c(-c2ccc(C(=O)c3ccccc3)s2)nc2ccccc21`, the inhibition was 98.5% (active). As to `C/C(=N\NC(=O)CNC(=O)C(c1ccccc1)c1ccccc1)c1ccc(C)cc1`, the inhibition was -4.66%. With `COc1ccccc1N=Cc1c(O)c2ccccc2oc1=O`, the inhibition is 88% (active). `CC(OC(=O)c1ccc(Cl)cc1O)C(=O)NCCC1=CCCCC1` (stereo not given): the inhibition was -16.5%. On to `COc1ccc2c(CC(=O)OCC(=O)Nc3ccccc3[N+](=O)[O-])coc2c1`, for which the inhibition was -12%. Consider `CC(C)C(=O)NCc1cc(-c2ccc(Cl)cc2)no1`, for which the inhibition is 5.4%. On to `CC(OC(=O)c1cc2ccccc2[nH]1)C(=O)N(C)c1ccccc1` (stereo not given), for which the inhibition was -10.4%.

`Cc1c(Cl)cccc1NC(=O)NCCCN1CCCC1=O`: the inhibition is -2.59%. To `COc1ccc(C2CC(=O)C=C(NCC3CCCO3)C2)cc1` (stereo not given) belongs 5.59%; to `O=C(CN1C(=O)NC2(CCCCC2)C1=O)N1CCN(C(=O)c2cccs2)CC1`, -1.61%; to `Cc1cc(C(=O)N/N=C/c2ccc(N3CCOCC3)cc2)c(C)o1`, 85.5% (active). Regarding `Cc1ccc(C(=O)Nc2ccc(NC(=O)c3cccs3)cc2)c(C)c1`, the inhibition was -5.29%. Take `O=c1c2c(nc3cc(-c4cccc(Cl)c4)[nH]n13)CCCC2`: the inhibition is 66.7% (active). Take `O=C(NC(=S)N1CCN(Cc2ccccc2)CC1)c1ccccc1`: the inhibition was 2.02%.

Consider `O=C(Nc1nc(-c2cccnc2)cs1)c1ccccc1F`, for which the inhibition is 28.5%.

For `Cn1c(CCc2ccccc2)nnc1SCC(N)=O`, the inhibition is 0.317%.

As to `CCOC(=O)c1cnc(Nc2nc3ccccc3o2)nc1CSC(=S)N1CCCCC1`, the inhibition is 0.449%. Consider `Clc1ccc(COn2c(-c3ccc(Cl)cc3Cl)nc3ncccc32)cc1`, for which the inhibition was 0.814%.

With `O=S(=O)(NCCCc1ccccc1)c1ccc(Br)cc1`, the inhibition is 5.53%. `Cc1cc2oc(=O)cc(CN(C)Cc3ccc(OC(F)F)cc3)c2cc1Cl`: the inhibition was 5.95%. For `Cc1ccc(SCC(=O)Nc2ncc(C)s2)cc1`, the inhibition is -2.81%. For the compound `CC1=C(C)CC(C(=O)NC(C)CCc2ccccc2)C(C(=O)O)C1` (stereo not given), the inhibition was 4.76%. For `Nc1nonc1-c1noc(-c2ccc(Br)o2)n1` the value was 9.66%; for `Clc1ccc(C2=CSC3=Nc4cccc5cccc(c45)N23)cc1`, 51.9% (active); for `S=c1[nH]c(-c2cccs2)cn1-c1ccccc1`, -0.786%. For `O=c1onc(-c2c(F)cccc2F)n1-c1ccccc1Cl`, the inhibition was -2.38%. On to `CC(C)c1ccc(C2C(C#N)=C(N)Oc3c2oc(CO)cc3=O)cc1` (stereo not given), for which the inhibition is 3.37%. To `COc1cc(OC)cc(/C(N)=N/O)c1` belongs 0.905%.

As for `O=C(c1ccco1)N1CCN(C(=O)c2cc(-c3ccccc3F)no2)CC1`, the inhibition is 4.1%. For `O=C1/C(=C/c2cccs2)CCC1C1CCCC1` (stereo not given) the value was 70% (active).

Regarding `O=C(/C=C/c1ccc2c(c1)OCCO2)c1ccc(O)cc1`, the inhibition was 68.4% (active). `O=C(Nc1ncc([N+](=O)[O-])s1)C1COc2ccccc2O1` (stereo not given): the inhibition was 96.7% (active). Regarding `COc1ccc(C2/C(=C(/O)c3ccc(OC(C)C)cc3)C(=O)C(=O)N2CCCN2CCOCC2)cc1` (stereo not given), the inhibition was -3.1%. To `Cc1cc(C)n2nc(C(=O)Oc3ccc4c(c3)OCO4)nc2n1` belongs 4.97%; to `CCC1C=C(c2ccccc2)C=CN=C1N(CC)CC` (stereo not given), 2.68%. Take `Cc1ccc(S(=O)(=O)/N=S(\C)C(C)C)cc1` (stereo not given): the inhibition is -7.18%. To `COCCN1CCn2c(nc3cc(NS(C)(=O)=O)ccc32)C1` belongs 3.45%; to `N#C/C(C(=S)Nc1ccccc1)=C1/NN=C(N2CCOCC2)N1c1ccccc1`, -1.15%.

`Cc1ccn2c(=O)c(C(=O)NCCC3=CCCCC3)c(O)nc2c1`: the inhibition was 9.74%. For `COC(=O)C(C)N=Cc1ccccc1` (stereo not given) the value was -4.82%; for `Cc1cccc(NC(=O)CSc2nc3c(c(=O)[nH]2)CCC3)c1C`, -1.39%; for `COc1cccc(C(=O)NNC(=O)c2cccc(F)c2)c1`, 3.09%. For `Cc1c(Cl)c([N+](=O)[O-])nn1CCCC(=O)NC(C)c1ccccc1` (stereo not given) the value was -0.959%; for `CCCCSc1nnc(-c2ccc(C)cc2)o1`, 58.9% (active); for `COC(=O)C1=C(C)N(c2ccc(C)cc2)/C(=C/c2ccc(O)cc2)C1=O`, 8.14%. For `CC(=O)Nc1ccccc1NC(=O)c1cc(C)cc(C)c1` the value was 2.28%; for `O=C(CCNS(=O)(=O)c1cccs1)N1CCN(c2ccc(F)cc2)CC1`, -1.51%; for `COc1ccc(C/C(C)=N/NC(=O)c2cc(C)oc2C)cc1`, -5.26%.

Take `COc1ccccc1N=C(C)C1=C(O)COC1=O`: the inhibition was -4.17%. With `COCC(C)n1c(SCC(=O)NC2CCCCC2C)nc2ccccc2c1=O` (stereo not given), the inhibition is -6.63%.

For `O=C(NCCCc1ccccc1)C1CCC(CNc2c(N3CCCCC3)c(=O)c2=O)CC1` (stereo not given), the inhibition was 3.15%. For `O=C(O)c1cc2ccccc2c(=O)s1` the value was -3.56%; for `CC(=O)Nc1ccc(S(=O)(=O)N2CCC(C(=O)N[C@@H](Cc3ccccc3)C(=O)O)CC2)cc1`, -6.11%; for `N/C(=N\OC(=O)c1ccc2c(c1)OCO2)c1ccc(Br)cc1`, 71.1% (active). As to `Cc1ccc(NC(=O)c2sccc2C)cc1[N+](=O)[O-]`, the inhibition is 83.7% (active). On to `CCc1ccccc1OCC(=O)Nc1ccc(C)c(S(=O)(=O)N2CCCCCC2)c1`, for which the inhibition was 1.37%.
